For experiment [1], the target named is human RAR-related Orphan Receptor gamma (RORg), RORC (gene 6097) (UniProt P51449). Description: ATG_RORg_TRANS: Attagene TRANS-FACTORIAL HepG2 Assay for human RAR-related Orphan Receptor gamma (RORg) (AID 2283011; active means hit-call score of the fitted dose curve at least 0.9, where 1 is the maximum). The gist of the method: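 First, HepG2 liver cells were transfected with GAL4-UAS-driven reporter constructs and the RORg-Gal4 fusion. Next, they were treated with chemical for 24 h. Finally, reporter mRNA was quantified by RT-PCR and capillary electrophoresis, with upward activity fitted against DMSO.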
Sequence of human RAR-related Orphan Receptor gamma (RORg), RORC (gene 6097) (P51449 whole entry, looked up, the tested form may be a part): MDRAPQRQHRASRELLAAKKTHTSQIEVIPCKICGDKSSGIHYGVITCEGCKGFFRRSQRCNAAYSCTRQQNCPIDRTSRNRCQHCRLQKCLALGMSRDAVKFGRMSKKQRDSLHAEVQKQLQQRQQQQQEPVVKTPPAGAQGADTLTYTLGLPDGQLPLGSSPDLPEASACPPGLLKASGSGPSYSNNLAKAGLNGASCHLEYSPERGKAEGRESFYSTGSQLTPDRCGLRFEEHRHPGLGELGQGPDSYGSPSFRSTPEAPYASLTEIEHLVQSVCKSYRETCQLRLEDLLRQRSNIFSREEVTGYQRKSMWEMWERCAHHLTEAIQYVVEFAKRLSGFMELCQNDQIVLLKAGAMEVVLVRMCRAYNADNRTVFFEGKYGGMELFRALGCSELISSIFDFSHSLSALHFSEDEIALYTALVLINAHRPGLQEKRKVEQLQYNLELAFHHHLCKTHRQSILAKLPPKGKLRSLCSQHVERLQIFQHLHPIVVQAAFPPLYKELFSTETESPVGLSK

For experiment [2], the target named is Retinoic acid receptor RXR-alpha (Homo sapiens) (UniProt P19793). Description: ATG_RXRa_TRANS: Attagene TRANS-FACTORIAL HepG2 Assay for human Retinoid X Receptor alpha (RXRa) (AID 2283012; active means hit-call score of the fitted dose curve at least 0.9, where 1 is the maximum). The gist of the method:
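Read-out: fluorescent reporter-transcript fragments quantified by capillary electrophoresis after RT-PCR. Transiently transfected HepG2 cells carrying GAL4-UAS reporters and NR-GAL4 chimeras were exposed to chemical for 24 h; activity scored as increase over DMSO.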

Read-out in experiment [3]: E-selectin (Homo sapiens) (UniProt P16581)
Kind of experiment: BSK_3C_Eselectin: BioMAP Diversity Plus: 3C Assay for Eselectin Biomarker Activity (AID 2283015).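 On outcome: cell surface E-selectin protein quantified by ELISA 24 h after dosing.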 To be noted: primary human endothelial cells (HUVEC); actives raise or lower the signal. The gist of the method:
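ELISA read-out of E-selectin on endothelial monolayers after 24 h chemical treatment. Human umbilical vein primary cells served as the system, with DMSO defining baseline activity for bidirectional fitting.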

Read-out in experiment [4]: Interleukin-1 alpha (IL1a), IL1A (gene 3552)
Description: BSK_BE3C_IL1a: BioMAP Diversity Plus: BE3C Assay for Interleukin-1 alpha (IL1a) Biomarker Activity (AID 2283016). The note with it: primary human bronchial epithelial cells; actives raise or lower the signal. The gist of the method: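 ELISA read-out of IL-1a from human lung bronchial epithelial primary cells, 24 h post-dose. Gain or loss of signal fitted relative to DMSO negative control.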

Read-out in experiment [5]: Monocyte Chemoattractant Protein-1 (MCP1), CCL2 (gene 6347)
Description: BSK_3C_MCP1: BioMAP Diversity Plus: 3C Assay for Monocyte Chemoattractant Protein-1 (MCP1) Biomarker Activity (AID 2283017). The note with it: primary human endothelial cells (HUVEC); actives raise or lower the signal. Summed up: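 ELISA read-out of MCP-1 from human umbilical vein endothelial cell cultures harvested 24 h post-dosing. Gain or loss of signal was fitted relative to DMSO.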

Read-out in experiment [6]: Monocyte Chemoattractant Protein-1 (MCP1), CCL2 (gene 6347)
Description: BSK_4H_MCP1: BioMAP Diversity Plus: 4H Assay for Monocyte Chemoattractant Protein-1 (MCP1) Biomarker Activity (AID 2283018). The note with it: primary human endothelial cells (HUVEC); actives raise or lower the signal. Summed up: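 HUVEC primary cells, 24 h post-dose, MCP-1 by ELISA. Gain or loss of signal fitted bidirectionally vs DMSO baseline. Cytotoxicity: SRB stain (0.1% after 10% TCA fixation), read 560 nm, parallel cultures.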

Read-out in experiment [7]: Human Leukocyte Antigen - DR isotype (HLADR), HLA-DRA (gene 3122)
Kind of experiment: BSK_3C_HLADR: BioMAP Diversity Plus: 3C Assay for Human Leukocyte Antigen - DR isotype (HLADR) Biomarker Activity (AID 2283019). The note with it: primary human endothelial cells (HUVEC); actives raise or lower the signal. Summed up: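 ELISA readout of surface HLA-DR on human umbilical vein endothelium, taken 24 h after chemical treatment. Gain- and loss-of-signal were both fitted relative to DMSO.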

Read-out in experiment [8]: Interleukin-8 (IL8), CXCL8 (gene 3576)
Description: BSK_3C_IL8: BioMAP Diversity Plus: 3C Assay for Interleukin-8 (IL8) Biomarker Activity (AID 2283020). The note with it: primary human endothelial cells (HUVEC); actives raise or lower the signal. Summed up: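 HUVEC, 3C stimulation; 24 h compound exposure; IL-8 read by ELISA; gain or loss of signal fitted relative to DMSO control.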

Read-out in experiment [9]: Monokine induced gamma interferon (MIG), CXCL9 (gene 4283)
Kind of experiment: BSK_3C_MIG: BioMAP Diversity Plus: 3C Assay for Monokine induced gamma interferon (MIG) Biomarker Activity (AID 2283021).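 On AC50: MIG protein level measured by immunoassay in the treated endothelial cultures.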 The note with it: primary human endothelial cells (HUVEC); actives raise or lower the signal. Summed up:
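HUVEC, 3C system; 24 h chemical exposure; MIG by ELISA; bidirectional fit vs DMSO baseline.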

In experiment [10] the target is human Vitamin D Receptor (VDR), VDR (gene 7421) (UniProt P11473). Kind of experiment: ATG_VDR_TRANS: Attagene TRANS-FACTORIAL HepG2 Assay for human Vitamin D Receptor (VDR) (AID 2283022; active means hit-call score of the fitted dose curve at least 0.9, where 1 is the maximum). The gist of the method: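 Steps: transfect HepG2 with GAL4-UAS-driven reporter constructs; dose compounds 24 h; isolate RNA, reverse-transcribe, PCR-amplify with 6-FAM-labelled primer extension and HpaI digestion; quantify fragments by capillary electrophoresis relative to DMSO.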
Sequence of human Vitamin D Receptor (VDR), VDR (gene 7421) (P11473 whole entry, looked up, the tested form may be a part): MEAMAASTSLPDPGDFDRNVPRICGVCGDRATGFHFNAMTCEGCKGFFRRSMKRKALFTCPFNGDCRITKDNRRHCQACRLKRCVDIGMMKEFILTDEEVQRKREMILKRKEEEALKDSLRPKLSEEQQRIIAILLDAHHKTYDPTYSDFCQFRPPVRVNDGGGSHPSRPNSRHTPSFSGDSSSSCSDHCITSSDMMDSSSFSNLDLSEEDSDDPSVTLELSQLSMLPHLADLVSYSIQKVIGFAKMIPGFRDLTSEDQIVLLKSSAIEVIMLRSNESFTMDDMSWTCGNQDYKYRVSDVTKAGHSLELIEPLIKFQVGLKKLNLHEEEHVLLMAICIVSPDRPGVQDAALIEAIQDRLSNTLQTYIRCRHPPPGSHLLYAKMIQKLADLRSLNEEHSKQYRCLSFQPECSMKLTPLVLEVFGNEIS

Experiment [11] in a line: BSK_3C_SRB: Viability Assessment in the BioMAP Diversity Plus: 3C Assay (AID 2283023).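 Further: fitted both ways against DMSO so a hit may be signal rise or drop.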 The note with it: primary human endothelial cells (HUVEC). Summed up:
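Absorbance at 560 nm of sulforhodamine B-stained (0.1%) total protein served as a cytotoxicity readout in human umbilical vein endothelial cells, 24 h after chemical treatment. Signal was fitted bidirectionally relative to DMSO.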

Read-out in experiment [12]: Matrix Metallopeptidase 1 (MMP1), MMP1 (gene 4312)
Description: BSK_BE3C_MMP1: BioMAP Diversity Plus: BE3C Assay for Matrix Metallopeptidase 1 (MMP1) Biomarker Activity (AID 2283024). The note with it: primary human bronchial epithelial cells; actives raise or lower the signal. The gist of the method:
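ELISA read-out of MMP1 in human lung bronchial epithelial primary cultures, 24 h post-dose; bidirectional curve fit vs DMSO baseline, gain or loss of signal scored.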

Experiment [13] in a line: BSK_3C_Vis: BioMAP Diversity Plus: 3C Assay for Morphology Visualization (AID 2283025).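 Further: fitted both ways so gain or loss versus DMSO counts.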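 On AC50: light microscopy image of cell morphology used as background control.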 To be noted: primary human endothelial cells (HUVEC). The gist of the method:
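HUVEC, 3C system; light microscopy of morphology at 24 h post-dose. Bidirectional fit vs DMSO baseline. Secondary readout, background-control function.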

Read-out in experiment [14]: Pselectin, SELP (gene 6403)
Kind of experiment: BSK_4H_Pselectin: BioMAP Diversity Plus: 4H Assay for Pselectin Biomarker Activity (AID 2283026). The note with it: primary human endothelial cells (HUVEC); actives raise or lower the signal. Summed up: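 HUVEC, 24 h chemical exposure; P-selectin read by ELISA. Bidirectional curve fit vs DMSO baseline; gain or loss of signal scored.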

Experiment [15] in a line: BSK_4H_SRB: Viability Assessment in the BioMAP Diversity Plus: 4H Assay (AID 2283027).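 Further: cells exposed to compound for 24 h before staining.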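 On AC50: curves fitted both ways versus DMSO so AC50 may be loss or gain.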 To be noted: primary human endothelial cells (HUVEC). Summed up:
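Cytotoxicity readout: sulforhodamine B (0.1%) staining of total protein after 10% TCA fixation, measured at 560 nm in human umbilical vein endothelium at 24 h. DMSO set the baseline; fitting was bidirectional.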

A short description of experiment [16]: BSK_BE3C_SRB: Viability Assessment in the BioMAP Diversity Plus: BE3C Assay (AID 2283028).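 Further: measured 24 h after chemical dosing.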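 On AC50: fitted both ways so AC50 may mark signal gain or loss versus DMSO.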 To be noted: primary human bronchial epithelial cells. The gist of the method:
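Cells (human bronchial epithelial, primary) are treated with chemicals, and after 24 h the parallel cultures are fixed in 10% TCA. These are then stained with 0.1% SRB and read at 560 nm. Gain or loss of signal is fitted relative to DMSO.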

The target in experiment [17] is human Retinoid X Receptor beta (RXRb), RXRB (gene 6257) (UniProt P28702). Kind of experiment: ATG_RXRb_TRANS: Attagene TRANS-FACTORIAL HepG2 Assay for human Retinoid X Receptor beta (RXRb) (AID 2283013; active means hit-call score of the fitted dose curve at least 0.9, where 1 is the maximum). The gist of the method:
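Read-out: reporter mRNA induction via RT-PCR plus capillary electrophoresis fluorescence, analysed as signal increase relative to DMSO. Cells were human HepG2, transiently transfected with GAL4-UAS reporter constructs and chimeric receptor-Gal4 fusions, dosed for 24 h.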

Experiment [18] has as its target human Thyroid Receptor alpha (THRa1), THRA (gene 7067) (UniProt P10827). Kind of experiment: ATG_THRa1_TRANS: Attagene TRANS-FACTORIAL HepG2 Assay for human Thyroid Receptor alpha (THRa1) (AID 2283014; active means hit-call score of the fitted dose curve at least 0.9, where 1 is the maximum). The gist of the method:
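Reporter transcript induction, read by capillary electrophoresis of 6-FAM-labelled RT-PCR products, reflects activity of a transfected THRa1-Gal4 fusion in HepG2 liver cells. Cells were dosed for 24 h; activity was fitted in the positive direction against DMSO.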

Records with an inconclusive call do not appear. Activity calls are given as the source filed them. How the source made its calls, unless noted: active means hit-call score of the fitted dose curve at least 0.9, where 1 is the maximum; inactive means score below 0.9.

In general, AC50 refers to the midpoint of the concentration-response curve, whichever way the signal moves.

Sequence of human Thyroid Receptor alpha (THRa1), THRA (gene 7067) (P10827 whole entry, looked up, the tested form may be a part): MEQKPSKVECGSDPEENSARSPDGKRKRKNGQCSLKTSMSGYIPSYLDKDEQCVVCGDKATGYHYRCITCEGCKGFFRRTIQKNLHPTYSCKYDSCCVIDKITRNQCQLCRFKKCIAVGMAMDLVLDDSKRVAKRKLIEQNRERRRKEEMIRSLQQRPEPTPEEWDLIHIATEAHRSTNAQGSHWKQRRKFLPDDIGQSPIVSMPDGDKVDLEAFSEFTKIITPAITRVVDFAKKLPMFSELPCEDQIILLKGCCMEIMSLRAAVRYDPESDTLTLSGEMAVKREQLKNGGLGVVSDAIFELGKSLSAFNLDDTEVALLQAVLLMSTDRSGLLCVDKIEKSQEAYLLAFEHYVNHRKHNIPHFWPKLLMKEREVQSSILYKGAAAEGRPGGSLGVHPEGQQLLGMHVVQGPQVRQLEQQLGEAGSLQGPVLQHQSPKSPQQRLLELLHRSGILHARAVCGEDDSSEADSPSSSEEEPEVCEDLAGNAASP
Sequence of Retinoic acid receptor RXR-alpha (Homo sapiens) (P19793 whole entry, looked up, the tested form may be a part): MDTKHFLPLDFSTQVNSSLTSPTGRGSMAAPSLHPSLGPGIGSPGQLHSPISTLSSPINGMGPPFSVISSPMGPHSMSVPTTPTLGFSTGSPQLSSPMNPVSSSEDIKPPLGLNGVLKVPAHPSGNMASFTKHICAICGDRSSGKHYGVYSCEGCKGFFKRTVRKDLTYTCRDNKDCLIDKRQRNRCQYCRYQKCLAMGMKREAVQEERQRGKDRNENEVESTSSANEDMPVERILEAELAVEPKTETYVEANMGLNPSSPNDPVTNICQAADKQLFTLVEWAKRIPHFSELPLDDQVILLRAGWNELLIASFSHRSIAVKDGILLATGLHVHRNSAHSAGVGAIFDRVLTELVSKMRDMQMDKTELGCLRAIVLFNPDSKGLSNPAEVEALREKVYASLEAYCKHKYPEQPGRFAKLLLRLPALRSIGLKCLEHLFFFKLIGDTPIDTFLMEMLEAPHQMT
Sequence of E-selectin (Homo sapiens) (P16581 whole entry, looked up): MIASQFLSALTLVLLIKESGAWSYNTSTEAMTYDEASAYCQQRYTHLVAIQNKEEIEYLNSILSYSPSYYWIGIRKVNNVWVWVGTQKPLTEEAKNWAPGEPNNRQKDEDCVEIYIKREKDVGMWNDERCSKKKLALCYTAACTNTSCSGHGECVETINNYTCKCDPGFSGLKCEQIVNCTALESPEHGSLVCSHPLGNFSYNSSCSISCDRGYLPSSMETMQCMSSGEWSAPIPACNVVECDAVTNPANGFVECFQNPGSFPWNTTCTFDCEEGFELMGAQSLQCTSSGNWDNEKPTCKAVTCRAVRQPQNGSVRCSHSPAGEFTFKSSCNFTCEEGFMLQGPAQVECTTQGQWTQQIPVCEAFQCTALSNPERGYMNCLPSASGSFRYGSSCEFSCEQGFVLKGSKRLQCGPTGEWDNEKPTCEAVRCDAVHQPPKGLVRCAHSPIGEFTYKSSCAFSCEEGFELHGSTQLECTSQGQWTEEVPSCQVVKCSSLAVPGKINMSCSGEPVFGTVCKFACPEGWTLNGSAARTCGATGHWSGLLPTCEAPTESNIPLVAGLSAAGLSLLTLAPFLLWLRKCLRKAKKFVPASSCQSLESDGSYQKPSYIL
Sequence of human Retinoid X Receptor beta (RXRb), RXRB (gene 6257) (P28702 whole entry, looked up, the tested form may be a part): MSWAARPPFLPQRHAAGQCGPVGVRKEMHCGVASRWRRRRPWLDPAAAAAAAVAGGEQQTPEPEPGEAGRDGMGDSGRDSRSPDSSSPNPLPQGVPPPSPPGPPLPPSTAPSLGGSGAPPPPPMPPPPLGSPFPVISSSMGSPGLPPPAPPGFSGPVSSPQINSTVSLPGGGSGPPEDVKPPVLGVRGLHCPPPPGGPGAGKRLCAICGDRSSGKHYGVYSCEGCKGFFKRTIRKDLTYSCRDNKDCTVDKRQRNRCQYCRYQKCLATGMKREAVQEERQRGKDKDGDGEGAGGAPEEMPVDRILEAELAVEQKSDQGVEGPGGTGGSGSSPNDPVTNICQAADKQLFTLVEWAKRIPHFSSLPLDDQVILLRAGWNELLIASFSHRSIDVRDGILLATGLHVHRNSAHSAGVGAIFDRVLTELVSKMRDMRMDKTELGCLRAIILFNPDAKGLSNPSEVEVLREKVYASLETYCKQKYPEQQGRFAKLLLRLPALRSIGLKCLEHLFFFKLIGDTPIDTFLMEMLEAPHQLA

Take `O=C(Nc1ccc2[nH]ccc2c1)c1cc2cc(F)ccc2n1Cc1cccc(F)c1`: the result in experiment [1], in [2] and in experiment [10] was inactive. The AC50 was 10.9 µM (active) in experiment [3]; 10.3 µM (active) in [4]; 8.53 µM (active) in experiment [5]; 5.82 µM (active) in experiment [6]; 7.97 µM (active) in [7]; 6.43 µM (active) in experiment [8]. The AC50 in [9] is 10.4 µM (active); in experiment [11] it was 8.66 µM (active); in [12], 9.72 µM (active); in [13], 12.8 µM (active); in experiment [14], 7.85 µM (active); in [15], 10 µM (active). In [16], the AC50 is 6.76 µM (active).

With `CCOC(=O)/C=C(C)/C=C/C[C@@H](C)CCCC(C)C`, the call in experiment [2], in experiment [8], in [10], in experiment [12], in [13] and in experiment [16] was inactive. For the same compound, the AC50 in experiment [17] is 26.9 µM (active); in [3], 26.5 µM (active); in experiment [4], 20 µM (active); in [5], 31.2 µM (active); in experiment [6], 29.4 µM (active); in experiment [7], 28.1 µM (active). Further, the AC50 was 30.8 µM (active) in [9], 36.4 µM (active) in experiment [11] and 34.3 µM (active) in experiment [15].

Turning to `C[C@H]1O[C@@H](O[C@H]2[C@@H](O)C[C@H](O[C@H]3[C@@H](O)C[C@H](O[C@H]4CC[C@@]5(C)[C@H](CC[C@@H]6[C@@H]5CC[C@]5(C)[C@@H](C7=CC(=O)OC7)CC[C@]65O)C4)O[C@@H]3C)O[C@@H]2C)C[C@H](O)[C@@H]1O`, the call in [2], in [18] and in [10] was inactive.

For `Clc1nc(Cl)nc(Cl)n1`, the call in [2] and in [10] was inactive.

In the case of `COC(=O)c1sccc1S(=O)(=O)NC(=O)Nc1nc(C)nc(OC)n1`, the outcome in experiment [3], in experiment [4], in experiment [5], in experiment [6], in experiment [7] and in experiment [8] was inactive. For the same compound, the result in experiment [9], in experiment [11], in experiment [12], in [13], in experiment [14] and in experiment [15] was inactive. The outcome in [16] was inactive.

`C[C@@H]1C[C@@H]([C@H](O)CC2CC(=O)NC(=O)C2)C(=O)[C@@H](C)C1`: the result in experiment [2] and in experiment [16] was inactive. For the same compound, the AC50 in experiment [3] was 2.4 µM (active); in [4], 10.7 µM (active); in [5], 8.41 µM (active); in experiment [6] it was 4.06 µM (active); in experiment [7], 3.85 µM (active); in experiment [8], 6.06 µM (active). In addition, the AC50 in [9] is 20.1 µM (active); in experiment [11], 4.82 µM (active); in experiment [12] it was 2.51 µM (active); in [13], 9.24 µM (active); in experiment [15] it was 7.08 µM (active).

`O=S(=O)(c1ccc(Cl)cc1)c1ccc(Cl)cc1`: the result in [2], in experiment [18], in experiment [3], in [4], in [6] and in experiment [7] was inactive. Further, the result in experiment [8], in experiment [9], in [10], in experiment [11], in experiment [12] and in [13] was inactive. Moreover, the outcome in [15] and in [16] was inactive.

With `CCCCOCCOC(C)=O`, the compound was called inactive in [2], in experiment [18] and in experiment [10].

Consider `CCCCP(CCCC)CCCC`, for which the result in experiment [2], in experiment [18] and in [10] was inactive.

The record behind these values is PubChem BioAssay (EPA / NIEHS).
